In PubChem BioAssay (NCI):
About 83,000 compounds went through this panel and 20% of them were active in at least one assay; those are over-represented in the sample as a whole.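 Interpretation: 100, growth as untreated; towards 0, rising growth inhibition; 0, no net growth; 0 to -100, cell death. Compounds scoring below 10 were considered active.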 Active and inactive are the calls of the source.

Legend:
Test in all cases: NCI-60 one-dose screen, 48 h (100 = growth as untreated, 0 = no growth, -100 = all killed)
Conditions in all cases: 10 µM unless noted
[1] = system: SK-MEL-2 melanoma
[2] = system: EKVX NSCLC
[3] = system: SN12C renal
[4] = system: UO-31 renal
[5] = system: TK-10 renal
[6] = system: ACHN renal
[7] = system: CAKI-1 renal
[8] = system: A498 renal
[9] = system: CCRF-CEM leukemia
[10] = system: MOLT-4 leukemia
[11] = system: SR leukemia
[12] = system: RPMI-8226 leukemia
[13] = system: OVCAR-8 ovarian
[14] = system: OVCAR-5 ovarian
[15] = system: OVCAR-4 ovarian
[16] = system: SK-OV-3 ovarian
[17] = system: IGROV1 ovarian
[18] = system: OVCAR-3 ovarian
[19] = system: HS 578T breast
[20] = system: NCI/ADR-RES ovarian

Measured: growth

Cc1ccc2nc3ccccc3c(NCc3ccc(Cl)cc3)c2c1
active: [10] 0.0972% | [11] -9.22% | [12] -28.5%
inactive: [1] 102% | [2] 55.4% | [3] 39.6% | [4] 24.5% | [5] 82.4% | [6] 33.3% | [7] 45.7% | [8] 13% | [9] 18.2% | [13] 52.4% | [14] 50.7% | [15] 37.5% | [16] 75.2% | [17] 27.1% | [18] 70.9% | [19] 77.8% | [20] 42%

c1ccc(-c2cc(-c3cc(-c4ccccc4)on3)no2)cc1
active: [6] -3.89%
inactive: [1] 20.5% | [2] 121% | [3] 92.9% | [4] 92.1% | [5] 104% | [7] 35.5% | [8] 97.6% | [9] 81.9% | [10] 63.7% | [11] 61.6% | [12] 88.1% | [13] 74.6% | [14] 77.1% | [15] 96.7% | [16] 109% | [17] 63.6% | [18] 127% | [19] 116% | [20] 69.7%

CC12OC(CC(O)C1O)n1c3ccccc3c3c4c(c5c6ccccc6n2c5c31)C(=O)N(CCN1CCOCC1)C4=O (stereo not given)
inactive: [1] 12.6% | [2] 32% | [3] 10.3% | [9] 16.4% | [13] 17% | [14] 24.7% | [15] 22.9% | [18] 20.8% | [19] 23.1% | [20] 15.4%
active: [4] -9.86% | [5] -11.1% | [6] -59.7% | [7] 2.22% | [8] -15.3% | [10] 3.59% | [11] 1.71% | [12] 6.35% | [16] -8.93% | [17] 5.73%

COc1ccc(/C=C/C(=O)c2cc3c(N)c(C(=O)Nc4ccccc4)sc3nc2C)cc1
inactive: [1] 53.1% | [2] 47% | [3] 12.5% | [4] 35.2% | [5] 36.9% | [6] 31.4% | [7] 23.1% | [8] 18.6% | [9] 16.3% | [10] 30.9% | [11] 23.4% | [14] 39.3% | [15] 49.3% | [16] 33% | [17] 31% | [19] 14.6%
active: [12] -13.3% | [13] 3.29% | [18] -16.6% | [20] 2.9%

COc1ccc(-c2csc(NC(=O)CN3CCN(CCO)CC3)n2)cc1NS(=O)(=O)c1cccc2c(N(C)C)cccc12
active: [11] -6.12%
inactive: [1] 86.9% | [2] 80.9% | [3] 89.1% | [4] 61.4% | [5] 109% | [6] 87% | [7] 75.6% | [8] 102% | [9] 54.8% | [10] 65.4% | [12] 36% | [13] 84.1% | [14] 97% | [15] 68.2% | [16] 90.7% | [17] 77.3% | [18] 79.5% | [19] 65.7% | [20] 93.3%

N#CC(Cc1cccc2ccccc12)c1cc2ccccc2[nH]1 (stereo not given)
active: [9] -47%
inactive: [1] 113% | [2] 94.1% | [3] 90.2% | [4] 51.9% | [5] 108% | [6] 95.2% | [7] 73.7% | [8] 112% | [10] 78.2% | [11] 99.2% | [12] 72.3% | [13] 87.7% | [14] 89% | [15] 95.1% | [16] 84.1% | [17] 86.4% | [18] 89.7% | [19] 89.7% | [20] 87.2%

Nc1nc(N)c2c(n1)NC(c1ccc(Cl)cc1)CC(c1cccc(Nc3ccncc3)c1)=N2 (stereo not given)
active: [11] 8.66%
inactive: [1] 76.3% | [2] 62.1% | [3] 53% | [4] 90.6% | [5] 113% | [6] 73.5% | [7] 73.7% | [8] 81.1% | [9] 32.7% | [10] 38.1% | [12] 55.9% | [13] 39% | [14] 90.4% | [15] 73.8% | [16] 84.2% | [17] 41.6% | [18] 82.3% | [19] 77.9% | [20] 100%

C/C=C(\C)C(=O)N[C@H]1CC[C@]2(C)C3CC[C@@]4(C)C(CC[C@@H]4C(C)N(C)C)C3CCC2[C@H]1OC(C)=O (stereo not given in full)
active: [1] -32.7% | [2] -11.3% | [3] -3.57% | [4] -4.52% | [5] -48.3% | [6] -65.1% | [7] -43.3% | [8] -32.9% | [9] 1.62% | [11] 7.3% | [12] -15.3% | [15] -23.3% | [16] -21.4% | [17] 9.32% | [18] -53.9% | [19] -39.9%
inactive: [10] 11.2% | [13] 24.9% | [14] 22% | [20] 16.5%

Cc1c(CC(=O)OCCO)cc(-c2ccc(Cl)cc2)n1-c1ccccc1
inactive: [1] 103% | [2] 95.5% | [3] 92.4% | [4] 75.5% | [5] 115% | [6] 100% | [7] 87.6% | [8] 87.9% | [9] 99% | [10] 91.4% | [11] 91.2% | [12] 72.1% | [13] 92.4% | [14] 99.6% | [15] 68.9% | [16] 110% | [17] 104% | [18] 108% | [19] 106% | [20] 99.5%

Cc1nc2cccc(NCCCCC(=O)NO)c2c(=O)n1-c1ccccc1
inactive: [1] 55.9% | [2] 63.8% | [3] 69.8% | [4] 56.6% | [5] 37.1% | [6] 54.3% | [7] 55.6% | [8] 48.5% | [9] 25.3% | [10] 25.1% | [11] 29.4% | [12] 36.1% | [13] 39.5% | [14] 31.1% | [15] 68.7% | [16] 50.8% | [17] 58.2% | [18] 68.1% | [19] 55.2% | [20] 75.3%

C#CCn1cnc2cnc(Nc3cccc(NC(=O)CCl)c3)nc21
inactive: [2] 69.1% [6.25 µM] | [14] 14.8% [6.25 µM] | [15] 13% [6.25 µM] | [16] 15.3% [6.25 µM] | [19] 10.4% [6.25 µM]
active: [1] -14.1% [6.25 µM] | [3] 6.82% [6.25 µM] | [4] -71.1% [6.25 µM] | [5] -5.69% [6.25 µM] | [6] -39.9% [6.25 µM] | [7] -34.2% [6.25 µM] | [8] -42.2% [6.25 µM] | [9] 1.51% [6.25 µM] | [10] 0.772% [6.25 µM] | [11] 1.67% [6.25 µM] | [12] -14.9% [6.25 µM] | [13] 8.6% [6.25 µM] | [17] -38.1% [6.25 µM] | [18] -44.9% [6.25 µM] | [20] 2.34% [6.25 µM]

O=C(CN1C(=O)S/C(=C\C(Cl)=C\c2ccccc2)C1=O)NCCCn1ccnc1
active: [6] 5.51% | [9] 5.11% | [10] 6.18% | [11] 2.18% | [12] 0.978% | [17] 2.87% | [18] 1.07%
inactive: [1] 38.2% | [2] 41.2% | [3] 26.1% | [4] 48.7% | [5] 36.2% | [7] 50.5% | [8] 95.7% | [13] 12.4% | [14] 80.1% | [15] 43.1% | [16] 86% | [19] 51.7% | [20] 81.2%

COc1ccc(Nc2nn3c(SCC(=O)c4ccc(C)cc4)nnc3s2)cc1
inactive: [1] 98.2% | [2] 99.9% | [3] 101% | [4] 58.7% | [5] 107% | [6] 86.5% | [7] 75.2% | [8] 93.7% | [9] 98.1% | [10] 85.4% | [11] 68.9% | [12] 98% | [13] 94.8% | [14] 99.3% | [15] 108% | [16] 79.2% | [17] 91.4% | [18] 110% | [19] 92.2% | [20] 104%

COc1ccc2c(c1)c(C(=O)c1nc(-c3cn(C)c4ccccc34)no1)cn2C
inactive: [1] 101% | [2] 103% | [3] 89.5% | [4] 77.2% | [5] 91.7% | [6] 95.9% | [7] 94.1% | [8] 87.7% | [9] 87.9% | [10] 94.2% | [11] 44.7% | [12] 93.6% | [13] 97.9% | [14] 107% | [15] 95.8% | [16] 84.5% | [17] 86.5% | [18] 109% | [19] 88.2% | [20] 94.3%
